The list is not random: actives were taken first. Their share in the collection is about 3.6%.
mHTT-CaM PPI inh – mHTT-calmodulin interaction abrogation | AlphaScreen His-mHTT/GST-CaM binding, luminescence | inhibition, % at 15 µM | 3.6% of 190,000 active | AID 1671202;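 note: 0% = both proteins with DMSO and 100% = one protein alone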
Pf apPOL block – Pf-apPOL DNA polymerase inhibition | Recombinant Pf-apPOL, molecular beacon fluorescence, 1.5 h | inhibition, % at 10 µM | 0.25% of 210,000 active | AID 1794808
Starred values were filed as active, the others as inactive; / = no result given; ! = repeats disagree. Cut-off read from the data, not from the text of the source: active = inhibition above about 50%; inactive = the rest.

SMILES	mHTT-CaM PPI inh	Pf apPOL block
COc1cc2c(cc1NCc1ccccn1)oc1ccccc12	15	-4
Cc1nn(-c2ccccc2)c(C)c1N1CCN(S(=O)(=O)c2c(C)noc2C)CC1	28	-29
OC(COCC12CC3CC(CC(C3)C1)C2)CN1CCN(c2ccccc2F)CC1 (configuration not stated)	33	-4
COc1ccc(C(=O)Nc2cc(OC)cc3cccnc23)cc1	-9	4
Cc1ccc2c(c1)N(Cc1nc(-c3ccc(F)c(Cl)c3)no1)C(=O)CO2	-53	5
COC(=O)c1sccc1S(=O)(=O)N1CCN(C2c3ccccc3-c3ccccc32)CC1	/	-5
Cc1ccccc1CC(=O)NC1CCc2[nH]c3c(C)cccc3c2C1 (configuration not stated)	29	13
COc1ccc(S(=O)(=O)Nc2ccc(S(=O)(=O)Nc3ccc(F)cc3)cc2)cc1	-1	-6
NNc1nc(Nc2ccccc2)nc(N2CCOCC2)n1	98*	-1
Cc1cccc(-c2noc(C3CCCN3C(=O)Nc3ccc4c(c3)OCO4)n2)c1 (configuration not stated)	23	-1
COc1ccccc1C=C1Oc2c(ccc3c2CN(Cc2ccncc2)CO3)C1=O	5	-30
COc1ccccc1C(=O)N/C(=C/c1ccc2c(c1)OCO2)C(=O)Nc1ccc(C)cc1	-2	0
CC(=O)N1CCc2nc3cc(-c4ccccc4Cl)[nH]n3c(=O)c2C1	-2	2
NC(=NO)c1snnc1-c1ccccc1	/	0
O=C(Nc1nnc(N=Cc2ccco2)s1)c1ccc(-c2ccccc2)cc1	1	0
O=c1c(NCc2cc(F)cc(F)c2)nc2ccncc2n1Cc1ccccc1	-7	-1
COc1cccc(C2=NN(C(C)=O)C(c3cc4ccccc4nc3Cl)C2)c1OC (configuration not stated)	1	-8
O=C(Nc1nnc2ccccn12)c1ccc(C(F)(F)F)cc1	38	-23
O=C(C1CCCCC1)N1CCN(c2nc(CN3CCCCCC3)cs2)CC1	96*	34
COc1ccc(/C=C2\C=C(c3ccccc3)N(c3ccccc3O)C2=O)cc1	76*	3
Cc1ccc(C(=O)Nc2cnc(-c3ccc(C)cc3)nc2)cc1	2	0
CCc1ccc(NC(=O)C2CCCN(c3nnc4ccccn34)C2)cc1 (configuration not stated)	56*	-4
CCOc1ccccc1Nc1nc(-c2ccccc2Cl)nc2ccccc12	-27	-8
Cc1cc(C)c2c(N3CCCCC3)nc(C(=O)N3CCCC(C)C3)nc2n1 (configuration not stated)	4	-17
COc1cccc(C2=N/C(=C\c3ccc(F)cc3)C(=O)O2)c1	6	0
SMILES	mHTT-CaM PPI inh	Pf apPOL block
O=[N+]([O-])c1ccc(SC2=NCCS2)c([N+](=O)[O-])c1	/	-1
COc1cc(/C=C2/C(=O)ON=C2C)ccc1OCC(C)C	16	-7
CCc1ccc(C(=O)CSc2nncn2C)cc1	0	-9
CCOc1ccc(N2C(=O)C3C4c5ccccc5C(CO)(c5ccccc54)C3C2=O)cc1 (configuration not stated)	13	-2
CC(C)(C)C1CCc2c(sc3c2C(=O)NC(c2ccc4c(c2)OCO4)N3)C1 (configuration not stated)	19	0
Cn1nc(-c2nc(Cc3ccccc3)no2)c2c1CCN(C(=O)c1ccccc1)C2	-1	-2
O=C(c1ccc(F)cc1)N1CCCCCC1	-7	9
COc1ccc2c(c1)CN(c1ccc(Br)cc1)CO2	46	-4
COc1cccc(CNC(=O)c2nc(-c3ccc(C)cc3)n3c2CCCCC3)c1	74*	3
CSc1ccc(C(=O)O)s1	2	88*
Cc1cc(C(=O)N2CC(c3nc4ccccc4[nH]3)C2)no1	-10	-2
CCc1cccc2c3c([nH]c12)CCC(NC(=O)CC1C=CCC1)C3 (configuration not stated)	57*	10
CC(C)C(C(=O)N1CCCCCC1)N1C(=O)c2ccccc2C1=O (configuration not stated)	1	-3
Cc1ccc(NC(=O)c2cnn(-c3ccccc3)c2NC(=O)c2ccccc2F)cc1C	12	-6
CCN(C(=O)CN1C(=O)c2ccccc2C1=O)c1ccccc1	98*	-1
Nc1cc(SCc2cccnc2)nc(N)n1	-7	/
O=C(Nc1c2c(nn1-c1ccccc1)CSC2)C1CC1	22	-4
O=c1cc[nH]c2cc(N3CCOCC3)c(F)cc12	-5	80*
Cn1c(=O)c(C(=O)N2CCN(C(c3ccccc3)c3ccccc3)CC2)cc2cccnc21	32	-2
CC(C)C(=O)N1N=C(c2ccc([N+](=O)[O-])cc2)CC1(O)C(F)(F)F (configuration not stated)	0	-3
Cc1ccccc1Cn1cc(SCC(=O)N2CCOCC2)c2ccccc21	30	1
O=[N+]([O-])C(/C=C(\Cl)[N+](=O)[O-])=C1Nc2ccccc2N1	88*	3
COCCN=C1Nc2ccccc2NC12CCCN(C(=O)Cc1ccccc1F)C2 (configuration not stated)	100*	2
Cc1ccc(-n2c(=O)c3sccc3n(CC(=O)NCCC3=CCCCC3)c2=O)cc1	-1	-4
COc1cc(C2NC(=O)NC(C)=C2C(=O)Nc2ccc(F)c(F)c2)ccc1O (configuration not stated)	0	-2
SMILES	mHTT-CaM PPI inh	Pf apPOL block
CCNC(=O)c1cccc2c1CCN2C(=O)CC	100*	0
CCCc1cc(=O)[nH]c(SCC(=O)Nc2ccc(OC)c(OC)c2)n1	-2	-7
Clc1ncnc2c1ncn2C1CCCCO1 (configuration not stated)	75*	/
N#CC1=C(N)Oc2n[nH]c(-c3ccccn3)c2C1c1ccncc1 (configuration not stated)	53*	13
O=C(O)CCN1C(=O)C(=Cc2ccc([N+](=O)[O-])o2)SC1=S	44	50*
COc1cc(/C=C2\C(=O)ON=C2C)cc(Cl)c1OCc1ccccc1F	60*	-5
COc1cccc(/C=c2\sc3n(c2=O)CN(c2ccc(Cl)cc2)CN=3)c1	-1	-6
CCCCCC(=O)N1C[C@@H](O)[C@H](n2cc(C3CC3)nn2)C[C@@H]1c1ccc(OC)cc1	26	-3
c1ccc(-c2ccc(C3CC(c4cccs4)n4ncnc4N3)cc2)cc1 (configuration not stated)	55*	-8
Cc1cccc(Nc2nccc(C3CCCN(C(=O)c4ccco4)C3)n2)c1 (configuration not stated)	77*	0
Cc1noc(C)c1-n1sc(=O)n(-c2ccc(F)cc2)c1=O	/	73*
Cc1ccccc1CNC(=O)c1csc(-c2ccc(C)n2C)n1	82*	2
CCc1nnc(NC(=O)CSc2ncccn2)s1	-5	0
CN(Cc1ccccc1)C(=O)CN(c1ccc(I)cc1)S(C)(=O)=O	-2	-7

Assay outcomes: PubChem BioAssay, University of Kansas High Throughput Screening Laboratory
